Laboratory results: PubChem BioAssay (NCI)
About 83,000 compounds went through this panel and 20% of them were active in at least one assay; those are over-represented in the sample as a whole.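 Each cell line was grown in a 96-well plate and treated with one concentration of compound for 48 hours. Values below 10 were considered active.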 A number with no mark means an inactive call. Calls of active or inactive are those of the source.

These compounds were tested on SN12C renal (assay: NCI-60 one-dose screen, 48 h (100 = growth as untreated, 0 = no growth, -100 = all killed)). Conditions: 10 µM unless noted.

Structure (SMILES)	growth
COc1cc(C(=O)NN=C2c3ccccc3-c3ccccc32)cc(OC)c1OC	41.6%
COc1cc(-c2c3c(c(Br)n2Cc2ccccc2)-c2nc(N)sc2CC3)cc(OC)c1OC	85.7%
O=C(Nc1ccc(-c2nc3cc4ccccc4cc3[nH]2)cc1)c1cccc(Br)c1	44.6%
Cc1cc(Nc2ccc(OCc3ccccc3)cc2)nc2cc(O)ccc12	78.2%
Nc1nonc1-n1nncc1-c1cccnc1	117%
N#C/C(=C1\SC(=O)CN1c1ccccc1)c1nc2ccccc2s1	91%
Clc1ccc(-c2nnc(COc3ccc(C4=NNC(c5ccco5)C4)cc3)o2)cc1 (centres undefined)	86.5%
CCOC(=O)CSc1c(-c2ccccc2)c2cc(Cl)ccc2[nH]c1=O	102%
COC(=O)C1(C)COP(=O)(Nc2ccc(OC)cc2)OC1 (centres undefined)	102%
CC1=C(CC(=O)c2cccc([N+](=O)[O-])c2)C(=O)c2ccccc2C1=O	-36% (active)
N#Cc1c(N)nc2c(c1N)C(c1ccc(F)cc1)c1ccc(N)cc1O2 (centres undefined)	104%
O=C(Nc1nc2c(s1)CCc1c-2c(Br)n(Cc2ccccc2)c1Br)c1ccccc1	87.7%
CN(C)CCNc1cc(-c2ccccc2)nc2ccccc12	-88.5% (active)
O=S(=O)(c1ccc(NC(=S)NC23CC4CC(CC(C4)C2)C3)cc1)N1CCCCC1	96.5%
CCCCc1c(CCC)c(=N)c2ccccc2n1C	79.7%
COc1ccccc1N1C(=N)S/C(=C\c2ccc(OCc3ccccc3F)cc2)C1=O	80.7%
Cc1ccc(S(=O)(=O)c2c(COC(=O)c3cccc(C)c3)c(-c3ccccc3)nn2C)cc1	89.1%
COc1ccc(-c2nc(N3CCN(C(=O)C4CCCCC4)CC3)c3c4c(sc3n2)CCCC4)cc1	77.2%
CC(=Nc1ccccc1)C1=C(O)C(Cc2ccc(F)cc2)NC1=O (centres undefined)	49.1%
CCOc1ccccc1CN1CCc2nc3cc(C(C)(C)C)[nH]n3c(=O)c2C1	104%

Structure (SMILES)	growth
COc1cc(C(=O)O/N=C(\N)Cc2cccc3ccccc23)cc(OC)c1OC	63%
O=C1OC(c2ccccc2)(c2ccccc2)c2ccsc21	98.8%
COc1ccc2sc(N(Cc3cccnc3)C(=O)c3ccc(C#N)cc3)nc2c1	80%
O=C(NC1CCN(Cc2ccccc2)CC1)c1cc(C(=O)NC2CCN(Cc3ccccc3)CC2)cc(C(=O)NC2CCN(Cc3ccccc3)CC2)c1	69.2%
Oc1c(CN2CCN(c3ccccc3F)CC2)cc(Br)c2cccnc12	8.15% (active)
O=C(Nc1ccc(Cl)cc1)N1CCN(c2ccc3nncn3n2)CC1	54.3%
Cc1[nH]c2ccccc2c(=O)c1CC=C(Cl)Cl	48.2%
COc1ccc(C)c2sc(N(Cc3cccnc3)C(=O)c3ccc(C#N)cc3)nc12	7.62% (active)
O=C(Cc1ccccc1)NC(c1ccc(Cl)cc1)c1c(O)ccc2ccccc12 (centres undefined)	14.9%
CCOC(=O)C1=CN(C)C=C(C(=O)OCC)C1c1cc(Br)c(OCC)c(OC)c1	56.5%
COc1ccc(/C=C/C(=O)c2ccc3cc(OC)c(OC)cc3c2)cc1OC	32.2%
CCC1=C[C@@H]2CN(C1)Cc1c([nH]c3ccccc13)[C@@](C(=O)OC)(c1cc3c(cc1OC)N(C)[C@H]1[C@@](O)(C(=O)OC)[C@H](OC(C)=O)[C@]4(CC)[C@@H]5C[C@@H]5CN5CC[C@]31[C@@H]54)C2	19.3%
COc1ccc(-c2nsc3c2NC(=O)CC3c2ccc3c(c2)OCCO3)cc1 (centres undefined)	44.4%
CCCCNc1nc(NC(C)(C)C)nc(NC(C)(C)C)n1	56.1%
CCOc1ccc2nc(C)cc(Nc3ccc(Br)cc3)c2c1	98.5%
Cc1ccc(Nc2nc(N)c3ccccc3n2)cc1Cl	65.4%
CCOC(=O)C1=C(C)N=c2s/c(=C\c3cc(Cl)ccc3O)c(=O)n2C1c1ccc(OC)cc1 (centres undefined)	93.8%
COC(=O)[C@@H]1CCCN1C(=O)[C@H]1CCCN1C(=O)[C@@H](Cc1c[nH]c2ccccc12)NC(=S)Nc1cc(C(F)(F)F)cc(C(F)(F)F)c1	44.4%
COc1ccc(-c2cc(=O)c3c(OC)c4ccoc4c(/C=C/C=O)c3o2)cc1	13%
